3T3 cytotox: cytotoxic compounds in NIH 3T3 cells | NIH 3T3 viability, CellTiter-Glo ATP luminescence, 48-72 h | Potency, µM (doses to about 96.7 µM), inactives show at the top dose activity change, negative = cytotoxicity, hits mostly inhibitors | 94,000 compounds, 4.3% hits | AID 1345082; further: nearly all actives have a fitted effect of over 55% in size
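Cells were seeded at 400 per well, treated with pin-transferred compound, and kept 48 or 72 hr at 37 °C before CellTiter-Glo addition and luminescence imaging of cellular ATP.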
FLuc inh: inhibitors of firefly (Photinus pyralis) luciferase | Potency, µM (top dose mostly 115 µM), hits mostly inhibitors | AID 1347043 | purified P. pyralis luciferase, luminescence, biochemical | 76,000 compounds, 2.5% hits | P08659; further: nearly all actives have a fitted effect of over 65% in size
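Inhibitors were tested against purified firefly luciferase in a biochemical, low-substrate format (both substrates at 10uM) and luminescence measured with a CCD imager.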
HEK cytotox: cytotoxic compounds in HEK 293 cells | Potency, µM (titrated, usually from 115 µM), for inactives: top-dose activity change, negative = cytotoxicity, usual class: inhibitors | AID 1345083 | HEK 293 viability, ATP luminescence (CellTiter-Glo), 48-72 h | 94,000 compounds, 6.6% hits; further: nearly all actives have a fitted effect of over 60% in size
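ATP-coupled CellTiter-Glo luminescence served as viability read-out, recorded 10 min after reagent addition at room temperature. HEK 293 cells, 250 cells/well, had been incubated with pintool-transferred compound for 48 or 72 hr at 37 degree Celsius.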
hNpr1 antagonist: blocks ANP-stimulated signaling of human Npr1 receptor | AID 1347048 | HEK293 hNpr1 GloSensor cGMP, ANP-stimulated luminescence | 76,000 compounds, 1.6% hits | Potency, µM (top dose mostly 46.3 µM), inactives show top-dose activity change, negative = inhibition, hits mostly inhibitors | P16066; calls by dose curve; further: nearly all actives have a fitted effect of over 60% in size
Target sequence (P16066 whole entry, looked up): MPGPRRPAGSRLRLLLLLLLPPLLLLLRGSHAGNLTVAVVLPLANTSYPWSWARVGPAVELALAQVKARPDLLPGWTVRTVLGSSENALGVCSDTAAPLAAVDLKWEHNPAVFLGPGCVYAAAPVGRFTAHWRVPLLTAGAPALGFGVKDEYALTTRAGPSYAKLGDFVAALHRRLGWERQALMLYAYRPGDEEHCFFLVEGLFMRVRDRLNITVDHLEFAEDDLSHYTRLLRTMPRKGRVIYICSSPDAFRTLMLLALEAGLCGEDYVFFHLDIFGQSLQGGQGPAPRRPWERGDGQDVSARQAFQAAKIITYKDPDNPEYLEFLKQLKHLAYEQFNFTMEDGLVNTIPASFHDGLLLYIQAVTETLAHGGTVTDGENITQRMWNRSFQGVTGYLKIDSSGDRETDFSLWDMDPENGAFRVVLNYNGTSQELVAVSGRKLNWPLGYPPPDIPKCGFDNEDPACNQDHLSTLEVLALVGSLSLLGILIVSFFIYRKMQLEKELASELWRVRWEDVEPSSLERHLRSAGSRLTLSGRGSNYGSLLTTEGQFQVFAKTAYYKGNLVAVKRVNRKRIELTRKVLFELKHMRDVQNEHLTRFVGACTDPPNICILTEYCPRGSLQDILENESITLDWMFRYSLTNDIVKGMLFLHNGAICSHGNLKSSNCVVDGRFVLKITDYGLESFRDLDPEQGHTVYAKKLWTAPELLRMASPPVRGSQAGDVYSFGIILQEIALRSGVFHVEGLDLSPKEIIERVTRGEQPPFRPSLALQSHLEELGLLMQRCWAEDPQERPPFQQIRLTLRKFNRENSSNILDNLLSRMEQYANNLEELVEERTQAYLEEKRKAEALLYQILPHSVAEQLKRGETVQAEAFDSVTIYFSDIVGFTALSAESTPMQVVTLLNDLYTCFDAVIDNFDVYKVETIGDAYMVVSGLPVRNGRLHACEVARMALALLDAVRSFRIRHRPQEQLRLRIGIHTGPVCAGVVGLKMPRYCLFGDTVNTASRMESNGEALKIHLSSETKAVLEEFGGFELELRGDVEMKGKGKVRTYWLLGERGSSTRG
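HEK293 cells stably expressing human Npr1 and cGMP GloSensor pGS-40F, loaded 2 h with 2% GloSensor reagent, given compound 30 min at room temperature. Luminescence read before and 20 min after 0.1 nM hNppA.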
Active calls of the source: *; i = inactive; ? = inconclusive; nt = no result given; [ ] = remark or other dose. Only some compounds are listed: those with a hit (about 11% of all), similar ones and a draw of the others. Unless noted, the call rests on the fitted dose curve; in most records, active means well fitted curve in the direction sought with a large enough effect; inconclusive means small, poorly fitted or top-dose-only effect, or another doubt; inactive means no such curve, though single readings can be large; an effect the other way counts as inactive or inconclusive. On the % scale 0 is the no-effect control and ±100 the full control effect; potency means the concentration at half of the fitted maximal effect.

SMILES | 3T3 cytotox | FLuc inh | HEK cytotox | hNpr1 antagonist
COCCNC(=O)c1cc(C2CC2)nc2c1c(C1CCNC1)nn2C (stereo not drawn) | -8.1% | nt | -7.8% | nt
O=C(c1ccc(F)cc1)N1CCC(Cc2nc(-c3cnccn3)no2)CC1 | ? | i | ? | -15.5%
COc1ccc(-c2cc(C(=O)N3CCN(Cc4ccccc4)CC3)c3cnn(C)c3n2)cc1 | ? | nt | 35.5µM* | nt
CCc1nc2c(c(-c3ccc(O)cc3)n1)CCN(C(=O)Cc1ccc(F)cc1)CC2 | -24.4% | nt | -10.8% | nt
CC(C)CNC(=O)CN1CCOc2c(O)cc(-c3cccc(Cl)c3)cc2C1 | ? | i | ? | -21.2%
CN(c1ccccc1)c1cc(=O)c2ccnc(-c3ccncc3)c2o1 | 25.1µM* | i | -18.5%[172 µM] | 1.8%[70.6 µM]
Cc1noc(C)c1-c1cc2c(cc(C)n2CCN(C)C)c(-c2ccccc2)n1 | 22.4µM* | i | ? | 0.5%[70.6 µM]
O=C(NCc1ccc(Cl)cc1)c1cc2n(n1)CC(c1ccc3c(c1)OCO3)OC2 (stereo not drawn) | ? | i | ? | -27.3%
c1ccc(CCN2CCNc3cc(-c4cn[nH]c4)ncc3C2)cc1 | 89.1µM* | i | ? | -26.6%[70.6 µM]
O=S(=O)(Cc1ccccc1)N1CC(n2cnnc2C2CCCO2)C1 (stereo not drawn) | -15.3% | nt | -0.5% | nt
CN(C)C(=O)c1ccc(-c2ncc3c(n2)OCCN(Cc2ccccc2)C3=O)cc1 | -21.1%[138 µM] | i | ? | 1.4%[70.6 µM]
CC(C(=O)NCc1ccccc1)N1C(=O)COc2ccc(C(=O)COc3ccc(Cl)cc3)cc21 (stereo not drawn) | ? | i | 89.1µM* | -2.6%
Fc1ccccc1-c1noc(NCCc2ccc(Cl)cc2)n1 | ? | ? | ? | -8.7%
COCCNC(=O)Cc1c[nH]c2ncc(-c3cccnc3)cc12 | ? | i | -21.6%[172 µM] | 2.7%[70.6 µM]
Cc1cc(C)cc(-c2ccc(CN3CCCC3C(=O)N3CCN(Cc4ccccc4)CC3)cc2)c1 (stereo not drawn) | 12.6µM* | nt | 20µM* | nt
Cc1noc(C)c1Cc1ccc(C(=O)N2CCC(C)(c3noc(-c4ccccn4)n3)CC2)o1 | ? | i | 44.7µM* | -29.6%
CSc1cccc(NC(=O)c2ccc3c(c2)N(C)C2CCCCN2C3=O)c1 (stereo not drawn) | ? | ? | 39.8µM* | -7.1%
Cc1ccccc1-c1cc2c(ccn2C)c(C(=O)NCCc2cnc[nH]2)n1 | ? | i | ? | -18.0%[70.6 µM]
CC1Oc2ccc(NC(=O)c3c(F)cccc3F)cc2CN(CCc2ccc(F)cc2)C1=O (stereo not drawn) | ? | i | ? | -2.3%
Cc1ccccc1C(=O)N1CCC(N2C(=O)c3c(c(C)nn3-c3ccccc3)C2C(C)C)C1 (stereo not drawn) | ? | nt | 39.8µM* | nt
O=C(CCc1c[nH]c2ccccc12)N1CCC[C@H]1c1nc(-c2ccc(F)cc2)n[nH]1 | ? | nt | 39.8µM* | nt
COc1ccc(C(=O)N[C@H]2CO[C@H]3[C@@H]2OC[C@@H]3n2cc(CC3CCCCC3)nn2)cc1 | ? | i | ? | -26.2%[70.6 µM]
CN1CCC(NC[C@H]2Cn3c(-c4ccc5c(c4)OCCO5)cnc3CO2)CC1 | ? | i | ? | -0.5%[70.6 µM]
COc1ccc(Cc2nnc3ccc(C(=O)NCc4ccc(F)cc4)cn23)cc1 | ? | nt | -23.6% | nt
c1ccc(CN(Cc2ccccn2)[C@H]2C[C@H]3CCOC[C@@]3(c3ccccc3)C2)cc1 | ? | nt | 50.1µM* | nt
Cc1nn(-c2ccccc2)c2c1C(C)N(C1CCN([S+](C)(=O)[O-])CC1)C2=O (stereo not drawn) | -10.5% | nt | i | nt
c1cc(-c2noc([C@@H]3Cc4nc[nH]c4CN3CC3CCCCC3)n2)ccn1 | 79.4µM* | i | ? | -5.8%[70.6 µM]
C=CCn1cc2c3c(cccc31)[C@H](CC(C)C)N[C@H](C(=O)N1CCN(CCOC)CC1)C2 | -19.9% | i | ? | -2.5%
CC(C)c1noc(-c2cn(C3CCN(C(=O)c4cccc(F)c4)C3)nn2)n1 (stereo not drawn) | ? | i | ? | ?

From PubChem BioAssay
